Results on 9 molecules are retold here after PubChem BioAssay AID504675 (Southern Research Specialized Biocontainment Screening …, 2011).

A number with no mark means an inactive call.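 Rule for the calls: active = compound blocking phage killing of bacteria by at least 30% at some tested dose; inactive = the rest.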

The nature of this assay: UTI89 protection from K1F phage killing – strain UTI89, C7 control, set 3, capsule biogenesis inhibitor project, dose response (AID 504675). Conditions: E. coli UTI89 K1 capsule; OD600, at 100 µM (top of the series); inhibition of phage lysis: at the top concentration.
Turning to `COc1ccc(C(=O)Nc2nc3ccc(OC)cc3s2)cc1`, the “inhibition of phage lysis” value was 1%.

Turning to `COc1cccc(C(=O)Nc2nc3ccc(OC)cc3s2)c1`, the “inhibition of phage lysis” value was 1%.

Consider `COc1ccc2nc(NC(=O)c3ccc(F)cc3)sc2c1`, for which the “inhibition of phage lysis” value was 1%.

For `COc1ccc2nc(NC(=O)c3ccccc3OC)sc2c1`, the “inhibition of phage lysis” value was 1%.

Regarding `O=C(O)c1cc(-c2ccc(F)cc2)nc2ccccc12`, the “inhibition of phage lysis” value was 1%.

In the case of `N=c1n(CCN2CCCC2)c2ccccc2n1CC(O)c1ccc(Cl)c(Cl)c1` (centres undefined), the “inhibition of phage lysis” value was 1%.

As for `COc1ccc2nc(NC(=O)c3ccccc3)sc2c1`, the “inhibition of phage lysis” value was 1%.

Take `O=C(O)c1cc(-c2cccc(F)c2)nc2ccccc12`: the “inhibition of phage lysis” value is 1%.

For `COc1cccc(-c2cc(C(=O)O)c3ccccc3n2)c1`, the “inhibition of phage lysis” value was 1%.
